In PubChem BioAssay:
Active and inactive are the calls of the source.

Columns and labels:
Albumin (Bos taurus) = Albumin (Bos taurus) (UniProt P02769); test: bovine serum albumin binders on microarray, profiling panel, artefact control for SMM control protein annotation, biochemical, small-molecule microarray, Alexa647 label, 635/667 nm fluorescence (AID 1118); conditions: BSA-A647 binding, fluorescence 635 nm, higher = more signal;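 also: score merges 667 nm emission intensity and signal-to-noise per printed compound spot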
Sequence of Albumin (Bos taurus) (P02769 whole entry, looked up): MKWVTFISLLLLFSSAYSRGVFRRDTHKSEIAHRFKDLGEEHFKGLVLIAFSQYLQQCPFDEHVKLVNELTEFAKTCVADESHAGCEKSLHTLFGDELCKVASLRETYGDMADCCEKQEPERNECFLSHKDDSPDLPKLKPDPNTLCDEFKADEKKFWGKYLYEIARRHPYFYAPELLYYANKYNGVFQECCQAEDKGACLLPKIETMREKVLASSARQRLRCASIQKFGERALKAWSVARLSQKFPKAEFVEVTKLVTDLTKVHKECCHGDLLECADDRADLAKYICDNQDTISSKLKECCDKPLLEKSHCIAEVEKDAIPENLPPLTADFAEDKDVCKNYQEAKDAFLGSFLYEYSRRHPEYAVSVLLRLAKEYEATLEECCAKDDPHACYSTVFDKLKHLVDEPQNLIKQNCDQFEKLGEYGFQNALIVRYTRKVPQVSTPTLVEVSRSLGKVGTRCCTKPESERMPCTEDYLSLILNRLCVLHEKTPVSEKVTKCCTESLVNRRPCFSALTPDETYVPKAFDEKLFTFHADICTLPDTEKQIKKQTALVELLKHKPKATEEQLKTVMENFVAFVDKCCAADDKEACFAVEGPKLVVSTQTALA

[1] = small-molecule microarray binders of probe aXIP, primary screen, biochemical, NeuroSMM set, 635/667 nm fluorescence (AID 1119); conditions: higher = more signal, called active from +8 up or from −8 down;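 also: probe is the protein aXip251-270 applied at 1 µg/mL to compound-printed slides; binding of probe to printed compounds measured as 667 nm fluorescence plus signal to noise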
[2] = small-molecule binders of probe aNOTCH3, primary screen, biochemical, small-molecule microarray, 635/667 nm fluorescence (AID 1120); conditions: higher = more signal;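 also: probe is a biotin-tagged antibody raised against NOTCH3 rather than NOTCH3 protein; score merges spot fluorescence near 667 nm with spot signal to noise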
[3] = small-molecule binders of probe aNOTCH2, primary screen, biochemical, small-molecule microarray, 635/667 nm fluorescence (AID 1121); conditions: higher = more signal;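 also: score merges feature fluorescence read at 667 nm with its signal to noise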
[4] = target: Carbonic anhydrase 2 (Homo sapiens) (UniProt P00918); test: CAII small-molecule binders, profiling panel, biochemical, small-molecule microarray, Alexa647-labelled CAII (AID 1122); conditions: CAII-A647 binding fluorescence, higher = more signal
[5] = COS7 lysate on small-molecule microarray, probe aHis, 635 nm (AID 1123); conditions: COS7 cell lysate, fluorescence, higher = more signal;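 also: z-score combines 667nm fluorescence intensity with signal-to-noise per printed compound spot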
[6] = compound binding in COS7 lysate, probe aLAP1, primary screen, cell lysate, small-molecule microarray (AID 1124); conditions: probe aLAP1, fluorescence, higher = more signal;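 also: lysate comes from COS7 cells expressing LAP1 and is applied at 0.3 µg/mL; score merges spot fluorescence near 667 nm with signal-to-noise over triplicate slides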
Sam68 (KHDRBS1) = test: Sam68 small-molecule binders, primary screen, biochemical, small-molecule microarray, 635 nm fluorescence (AID 1125); conditions: small-molecule microarray binding, higher = more signal;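 also: score merges 667 nm channel intensity with signal to noise over triplicate slides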
[7] = tested on: Chordin-like protein 2 (CHRDL2); test: CHRDL2 small-molecule binders, primary screen, biochemical, small-molecule microarray, 635 nm fluorescence (AID 1126); conditions: small-molecule microarray binding, fluorescence 635 nm; higher = more signal;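 also: printed compound slides probed with Chrdl2 protein at 4 µg/mL for 1 h at 4 C; score merges 667 nm emission intensity with signal to noise over three replicate slides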
[8] = target: Concanavalin-A (Canavalia ensiformis) (UniProt P02866); test: ConA small-molecule binders, primary screen, artefact control for SMM control protein annotation, biochemical, small-molecule microarray, Alexa647 label, 635 nm (AID 1127); conditions: ConA-A647 binding fluorescence, higher = more signal;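 also: z combines 667 nm emission intensity with signal-to-noise across three replicate slides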
Sequence of Concanavalin-A (Canavalia ensiformis) (P02866 whole entry, looked up): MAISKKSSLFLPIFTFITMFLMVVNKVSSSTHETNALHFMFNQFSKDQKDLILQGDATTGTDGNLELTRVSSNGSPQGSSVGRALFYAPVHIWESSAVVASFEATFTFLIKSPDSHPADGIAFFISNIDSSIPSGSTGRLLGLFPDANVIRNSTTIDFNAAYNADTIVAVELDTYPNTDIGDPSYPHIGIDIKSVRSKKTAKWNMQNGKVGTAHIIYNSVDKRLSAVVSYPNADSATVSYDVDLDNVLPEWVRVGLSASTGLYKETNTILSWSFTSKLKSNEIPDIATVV

[9] = anti-His antibody binders, primary screen, artefact control for SMM control protein annotation, biochemical, small-molecule microarray, 635 nm fluorescence (AID 1128); conditions: anti-His Alexa647 antibody binding, higher = more signal;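 also: score merges feature fluorescence with signal-to-noise for each printed compound spot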
[10] = tested on: Human papillomavirus type 1a E7 protein (residues 1-88); test: HPV1a E7 small-molecule binders, primary screen, biochemical, small-molecule microarray, residues 1-88, 635 nm (AID 1129); conditions: small-molecule microarray binding, fluorescence 635 nm; higher = more signal
[11] = target: Focal adhesion kinase 1 (Homo sapiens) (UniProt Q05397); test: small-molecule microarray binders of FAK, primary screen, biochemical, 635/667 nm fluorescence, BSA, DTT (AID 1130); conditions: PTK2 binding, 635 nm fluorescence, higher = more signal;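 also: composite of spot emission at 667 nm and signal to noise over triplicate slides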
Sequence of Focal adhesion kinase 1 (Homo sapiens) (Q05397 whole entry, looked up): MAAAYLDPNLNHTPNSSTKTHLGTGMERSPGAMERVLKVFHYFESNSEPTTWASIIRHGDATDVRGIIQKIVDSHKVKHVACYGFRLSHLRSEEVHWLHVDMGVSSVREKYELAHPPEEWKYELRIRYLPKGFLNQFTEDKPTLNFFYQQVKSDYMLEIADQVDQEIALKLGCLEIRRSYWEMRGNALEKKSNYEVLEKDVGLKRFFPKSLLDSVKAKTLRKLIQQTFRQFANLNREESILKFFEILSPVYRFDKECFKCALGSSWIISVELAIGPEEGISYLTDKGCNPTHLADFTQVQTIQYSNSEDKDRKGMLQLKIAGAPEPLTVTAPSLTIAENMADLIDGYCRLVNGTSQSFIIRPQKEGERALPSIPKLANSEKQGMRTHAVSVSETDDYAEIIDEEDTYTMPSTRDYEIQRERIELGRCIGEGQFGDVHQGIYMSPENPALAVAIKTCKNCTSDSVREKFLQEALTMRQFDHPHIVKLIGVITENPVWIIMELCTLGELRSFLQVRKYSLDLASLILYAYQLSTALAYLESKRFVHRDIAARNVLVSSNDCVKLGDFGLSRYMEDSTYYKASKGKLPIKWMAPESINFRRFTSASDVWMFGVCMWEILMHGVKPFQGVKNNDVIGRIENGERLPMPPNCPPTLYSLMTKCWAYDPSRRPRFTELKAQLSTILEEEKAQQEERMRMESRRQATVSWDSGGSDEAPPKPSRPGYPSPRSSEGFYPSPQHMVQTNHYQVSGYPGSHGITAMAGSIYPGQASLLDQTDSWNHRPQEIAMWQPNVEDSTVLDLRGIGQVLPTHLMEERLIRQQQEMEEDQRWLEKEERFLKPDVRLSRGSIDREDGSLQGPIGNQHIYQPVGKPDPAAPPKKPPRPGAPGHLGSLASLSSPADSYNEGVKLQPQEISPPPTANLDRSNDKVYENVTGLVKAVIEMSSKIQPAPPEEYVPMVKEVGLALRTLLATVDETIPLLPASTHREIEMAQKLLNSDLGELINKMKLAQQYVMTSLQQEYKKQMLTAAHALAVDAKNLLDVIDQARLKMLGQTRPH

[12] = tested on: Fibrinogen (Alexa647-labelled); test: fibrinogen binders on compound microarrays, profiling panel, artefact control for SMM control-protein annotation, biochemical, small-molecule microarray, 635/667 nm fluorescence (AID 1131); conditions: fibrinogen-A647 binding fluorescence, higher = more signal;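 also: z-score merges 667 nm fluorescence with per-spot signal-to-noise over triplicate slides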
[13] = target: Follistatin (Homo sapiens) (UniProt P19883); test: follistatin binders on small-molecule microarrays, primary screen, biochemical, small-molecule microarray, 635/667 nm fluorescence (AID 1132); conditions: FST binding, 635 nm fluorescence, higher = more signal
Sequence of Follistatin (Homo sapiens) (P19883 whole entry, looked up): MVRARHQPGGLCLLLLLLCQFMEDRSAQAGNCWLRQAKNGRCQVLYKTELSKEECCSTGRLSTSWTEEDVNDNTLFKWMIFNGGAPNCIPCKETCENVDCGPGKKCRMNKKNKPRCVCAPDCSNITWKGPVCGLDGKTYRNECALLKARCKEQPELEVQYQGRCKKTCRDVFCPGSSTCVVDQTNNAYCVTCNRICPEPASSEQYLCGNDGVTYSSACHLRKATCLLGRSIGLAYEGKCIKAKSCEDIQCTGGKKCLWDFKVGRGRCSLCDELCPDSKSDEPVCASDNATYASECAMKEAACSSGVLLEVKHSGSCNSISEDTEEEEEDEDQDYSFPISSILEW

[14] = target: Fibroblast growth factor 2 (Homo sapiens) (UniProt P09038); test: FGF2 binders on small-molecule microarrays, primary screen, biochemical, small-molecule microarray, 635/667 nm fluorescence (AID 1133); conditions: small-molecule microarray binding, FGF2, fluorescence 635/667; higher = more signal
Sequence of Fibroblast growth factor 2 (Homo sapiens) (P09038 whole entry, looked up): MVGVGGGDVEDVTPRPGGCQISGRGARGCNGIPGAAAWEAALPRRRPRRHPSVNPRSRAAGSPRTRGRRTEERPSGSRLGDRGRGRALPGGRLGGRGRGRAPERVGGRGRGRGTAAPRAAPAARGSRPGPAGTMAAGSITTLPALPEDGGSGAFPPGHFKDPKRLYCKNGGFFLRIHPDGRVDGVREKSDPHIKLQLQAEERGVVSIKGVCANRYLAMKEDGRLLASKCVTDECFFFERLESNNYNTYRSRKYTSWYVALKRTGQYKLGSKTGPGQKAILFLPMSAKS

[15] = mitochondrial membrane potential change in A549 cells, profiling panel, cell-based, JC-1 fluorescence, basal, 24 h, 100 nL (AID 1138); conditions: higher = more signal;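 also: A549 lung adenocarcinoma cells under basal conditions with no added stimulus; test concentration not given here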
Lefty1 = Lefty1 binders on small-molecule microarrays, primary screen, biochemical, small-molecule microarray, 635/667 nm fluorescence (AID 1139); conditions: small-molecule microarray binding, fluorescence 635/667; higher = more signal
[16] = tested on: wheat germ agglutinin (Triticum aestivum), Alexa647-labelled; test: wheat germ agglutinin binders on compound microarrays, profiling panel, artefact control for SMM control-protein annotation, biochemical, small-molecule microarray, 635/667 nm fluorescence (AID 1140); conditions: WGA-A647 binding, 635 nm fluorescence, higher = more signal;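 also: score merges 667 nm feature emission with signal to noise over triplicate slides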
[17] = target: Luciferin 4-monooxygenase (Photinus pyralis) (UniProt P08659); test: firefly luciferase enzyme inhibitors, primary screen, biochemical, luminescence, purified enzyme, 2006 set (AID 1141); conditions: SteadyGlo luminescence, 30 min, higher = more signal, called active from +8 up or from −8 down;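 also: cell-free assay with purified firefly luciferase at 100 ng per well in PBS; test concentration not given here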
Sequence of Luciferin 4-monooxygenase (Photinus pyralis) (P08659 whole entry, looked up): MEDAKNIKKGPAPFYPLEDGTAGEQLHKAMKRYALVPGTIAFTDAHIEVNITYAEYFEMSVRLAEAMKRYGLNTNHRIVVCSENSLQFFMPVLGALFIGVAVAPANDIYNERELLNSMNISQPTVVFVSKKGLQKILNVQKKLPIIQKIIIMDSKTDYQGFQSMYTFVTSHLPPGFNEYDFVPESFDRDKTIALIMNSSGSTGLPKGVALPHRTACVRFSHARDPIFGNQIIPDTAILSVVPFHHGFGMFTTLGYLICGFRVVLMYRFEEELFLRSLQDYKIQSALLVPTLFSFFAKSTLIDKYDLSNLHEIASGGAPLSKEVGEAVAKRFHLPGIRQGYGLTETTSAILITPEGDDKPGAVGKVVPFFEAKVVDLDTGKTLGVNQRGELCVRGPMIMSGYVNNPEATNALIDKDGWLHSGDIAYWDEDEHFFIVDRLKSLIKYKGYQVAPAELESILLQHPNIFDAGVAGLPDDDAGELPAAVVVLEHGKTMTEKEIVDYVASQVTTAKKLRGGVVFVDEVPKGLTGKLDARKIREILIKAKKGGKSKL

SMILES | composite z-score (Albumin (Bos taurus)) | composite Z-score [1] | composite z-score [2] | composite z-score [3] | composite z-score [4] | composite z-score [5] | composite z-score [6] | composite z-score (Sam68 (KHDRBS1)) | composite z-score [7] | composite z-score [8] | composite z-score [9] | composite z-score [10] | composite z-score [11] | composite z-score [12] | composite z-score [13] | composite z-score [14] | z-score [15] | composite z-score (Lefty1) | composite z-score [16] | z-score [17]
O=C1O[C@H](c2ccccc2)[C@H](c2ccccc2)N2[C@H]1[C@@H](C(=O)N1CCN(c3ncccn3)CC1)[C@]1(C(=O)Nc3ccc(C#CC4(O)CCCCCC4)cc31)[C@H]2c1ccc(O)cc1 | 0.605 | -0.019 (inactive) | 0.0556 | -0.162 | 0.673 | 1.28 | 0.329 | 1.31 | -0.0362 | 0.946 | 1.75 | 1.2 | 0.62 | 0.902 | 0.951 | 0.89 | 1.36 | 0.58 | 1.06 | -1.63 (inactive)
[N-]=[N+]=Nc1ccccc1C[C@]1(C(=O)N2CCCCC2)N=C(c2ccc(OCCCO)cc2)O[C@H]1c1ccccc1 | 0.737 | -0.399 (inactive) | 0.196 | 0.179 | 0.708 | 1.52 | 0.121 | 1.31 | -0.249 | 1.18 | 2.69 | 1.2 | 0.307 | 0.934 | 1.26 | 1.38 | -0.0876 | 0.225 | 1.22 | -1.99 (inactive)
COc1ccc([Si](C)(C)[C@H]2[C@H](CC(=O)N3CCC[C@H]3CO)O[C@@]3(C(=O)N(C)c4ccccc43)[C@@H]2C)cc1 | 0.728 | 1.38 (inactive) | 0.103 | -0.103 | 0.487 | 0.459 | 0.378 | 0.646 | 0.808 | 0.119 | 1.86 | 0.0098 | -0.0086 | 0.509 | 1.53 | 0.798 | -0.151 | 1.16 | 0.051 | 0.229 (inactive)
COCCCNC(=O)[C@]1(Cc2ccccc2CN=[N+]=[N-])N=C(c2ccc(OCCCO)cc2)O[C@@H]1c1ccccc1N=[N+]=[N-] | 0.835 | -0.217 (inactive) | 0.805 | 0.188 | 0.525 | 2.24 | 0.152 | 1.34 | -0.992 | 1.05 | 2.6 | 1.2 | 0.641 | 0.927 | 0.564 | 0.854 | 0.398 | -0.108 | 1.2 | -6.03 (inactive)
C=CC[C@]1(C(=O)NCCN2CCOCC2)N=C(c2ccc(OCCCO)cc2)O[C@H]1c1ccccc1 | -0.051 | 0.0999 (inactive) | 0.0813 | 0.0564 | 0.703 | 1.51 | 0.601 | 1.18 | 0.708 | 0.469 | 0.566 | 0.845 | 0.0827 | -0.212 | 1.44 | 1.8 | 0.654 | 0.918 | 0.496 | 0.601 (inactive)
CC(C)(C)OC(=O)N1[C@@H](C=C(Br)Br)COC1(C)C | -0.121 | 0.274 (inactive) | 0.0522 | -0.104 | -0.0481 | 0.259 | 0.136 | 0.839 | 0.644 | 0.556 | 0.286 | 0.974 | -0.0276 | 0.592 | 0.652 | 0.65 | 0.206 | 0.519 | -0.0422 | -1.04 (inactive)
Cc1cccc([C@H]2C[C@H]3C(Br)=C[C@@]2(CO)C(=O)[C@]32CO2)c1 | -0.155 | -0.288 (inactive) | -0.108 | -0.147 | 0.362 | 0.182 | -0.24 | 0.671 | -0.15 | -0.0472 | 0.338 | -0.15 | 0.259 | -1.05 | 0.39 | -0.117 | -0.843 | 0.433 | -0.549 | 0.75 (inactive)
COC(=O)[C@@]1(Cc2ccc(F)cc2)[C@@H]2C(=CC(=O)[C@H]2CC(=O)C(=O)N2CCCC2)CN1C(=O)c1ccccc1 | 1.02 | -0.131 (inactive) | 1.24 | 0.845 | 0.65 | 3.14 | 0.805 | 1.22 | 0.484 | 0.455 | 0.323 | 1.24 | 0.348 | 0.998 | 1.26 | 0.674 | 0.711 | 0.903 | 1.23 | -8.12 (active)
[N-]=[N+]=NCc1ccccc1C[C@]1(C(=O)N2CCCCC2)COC(c2ccc(OCCCO)cc2)=N1 | 0.744 | -0.838 (inactive) | -0.159 | -0.242 | 0.375 | 1.58 | -0.44 | 1.24 | 0.0846 | 0.984 | 1.13 | 1.07 | 0.401 | 0.932 | 0.687 | 0.765 | 2.45 | -0.432 | 0.827 | -1.71 (inactive)
COC(=O)C1(CC(C)C)C=C2C(=C(C)C(=O)C2C)CN1 (stereo not given) | -0.293 | 1.64 (inactive) | 0.786 | 0.175 | 0.754 | 1.63 | 0.311 | -0.0177 | 0.0633 | -0.667 | 2.95 | 0.098 | 0.183 | -0.423 | 0.901 | -0.583 | 1.05 | -0.368 | 0.67 | 1.98 (inactive)
C=C(C(=O)CC[C@H](OC(=O)c1ccccc1-c1ccccc1C(=O)O)c1ccc(OCCO)cc1)C(C)C | 0.816 | -0.691 (inactive) | 0.0282 | -0.106 | 0.59 | 1.61 | -0.284 | 0.884 | -0.0766 | 0.708 | 0.547 | 1.16 | 0.124 | 0.981 | 0.901 | 0.726 | -0.45 | 0.64 | 0.189 | -1.35 (inactive)
COCCOC(=O)N1C(=O)[C@@]2(c3cc(C#CCC(C(=O)OC)C(=O)OC)ccc31)[C@H](c1ccc(O)cc1)N1[C@H](c3ccccc3)[C@H](c3ccccc3)OC(=O)[C@H]1[C@@H]2C(=O)N1CCc2cc(OC)c(OC)cc2C1 | -0.0894 | -0.262 (inactive) | 0.147 | -0.0166 | 0.378 | 1.12 | 0.761 | 1.29 | 0.242 | 0.903 | 2.46 | 1.2 | 0.362 | 0.741 | 1.27 | 1.26 | 0.627 | 0.633 | 0.801 | -1.05 (inactive)
COc1ccc(CCNC(=O)[C@@H]2c3ccccc3C(=O)N(C(C)C)[C@H]2c2ccc(CO)cc2)cc1 | -1.09 | 1.13 (inactive) | -0.209 | -0.132 | 0.722 | 1.42 | -0.362 | -0.139 | -1.87 | -0.574 | -1.32 | -0.878 | -0.736 | -1.3 | -1.27 | -0.934 | 2.71 | -2.21 | -1.74 | -0.897 (inactive)
[N-]=[N+]=Nc1ccccc1C[C@@]1(C(=O)NCc2ccccc2)N=C(c2ccc(OCCCO)cc2)O[C@@H]1c1ccccc1 | 0.747 | 0.157 (inactive) | 0.446 | 0.309 | 0.645 | 1.99 | 0.692 | 1.3 | 0.621 | 0.775 | 1.58 | 1.22 | -0.255 | 0.695 | 1.47 | 0.992 | 0.945 | -0.0651 | 0.626 | -1.39 (inactive)
CC(=O)NCCCC[C@@H]1NC(=O)[C@H]2C[C@@H](C(=O)O)[C@@H](c3cccc(OCCO)c3)N2C1=O | 0.757 | 0.446 (inactive) | 0.348 | -0.0644 | 0.415 | 1.05 | 1.32 | 1.29 | 1.11 | 0.587 | 0.246 | 1.21 | 0.398 | 0.984 | 1.29 | 1.12 | -0.253 | 1.13 | 0.946 | 0.102 (inactive)
O=C1OC[C@@H](c2ccccc2)n2cc(/C=C/c3ccccc3)cc21 | -0.456 | 0.597 (inactive) | -0.189 | -0.149 | 0.43 | 0.163 | -0.475 | -1.14 | -0.701 | 0.51 | 0.353 | -0.58 | -0.102 | 0.5 | -0.324 | -0.574 | -0.512 | -0.0599 | -0.328 | 0.287 (inactive)
Cc1ccc(S[C@]2(C(=O)NCc3ccccc3)CC(=O)N(Cc3ccccc3Cl)[C@@H]2c2ccc(CO)cc2)cc1 | -0.447 | -0.608 (inactive) | -0.511 | -0.149 | 0.762 | 0.397 | 0.197 | 0.472 | -0.78 | 0.439 | 1.29 | -0.561 | -0.0881 | -0.919 | -0.181 | -0.756 | -0.387 | -0.423 | -0.3 | 0.718 (inactive)
